Shown are actives, neighbours in structure and some others; about 5.4% of the full set was active somewhere.
ALOX12 inhib = blocks human 12-lipoxygenase activity; P18054; purified 12-hLO, xylenol orange hydroperoxide absorbance; Potency, µM (titrated, usually from 57.1 µM), usual class: inhibitors; 150,000 compounds, 0.12% hits; further: nearly all actives have a fitted effect of over 55% in size
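Lipoxygenase turnover measured by absorbance at 573 and 405 nm after Fe-XO development. Human 12hLO 150 nM, arachidonate 40 uM, pH 7.0 Hepes buffer with detergent; 15 min compound preincubation, 30 min reaction.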
HPGD inh = HPGD (human) dehydrogenase inhibition; P15428; 150,000 compounds, 4.3% hits; purified HPGD, NADH fluorescence kinetic, PGE2 substrate; Potency, µM, usual class: inhibitors; active means well fitted inhibition curve with a large enough effect, not every such curve was filed as active; inconclusive means small, poorly fitted or top-dose-only effect, or another doubt; inactive means no such curve, though single readings can be large or run the other way
Target sequence (P15428 whole entry, looked up): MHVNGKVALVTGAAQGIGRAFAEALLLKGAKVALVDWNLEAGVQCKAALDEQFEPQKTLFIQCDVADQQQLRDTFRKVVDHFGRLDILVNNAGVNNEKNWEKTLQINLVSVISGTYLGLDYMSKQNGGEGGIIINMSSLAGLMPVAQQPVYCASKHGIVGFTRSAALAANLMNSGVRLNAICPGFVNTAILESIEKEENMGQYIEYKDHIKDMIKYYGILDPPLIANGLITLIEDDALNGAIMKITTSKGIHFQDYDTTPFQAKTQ
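20 nM HPGD preincubated 15 min at room temperature with compound in 50 mM Tris-HCl pH 8, 0.01% Tween 20. Started with 1 mM NAD+ and 30 uM prostaglandin E2; NADH fluorescence (360/450 nm) read 5 times over 30-s intervals, last minus first.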
PNC assembly inh = blocks assembly of the perinucleolar compartment; PC3M PTB-GFP, PNC prevalence imaging, 16 h; stronger effect = lower value; 140,000 compounds, 3.1% hits; activity change (PNC), negative = inhibition, % at 10 µM;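 active means readout at or below -70, meaning at least 70% loss of cells showing the perinucleolar compartment, a nuclear body marking cancer cells; inconclusive means readout between -30 and a set limit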
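Read-out is percentage of cells bearing a perinucleolar compartment, from automated 20x imaging of fixed, Hoechst-stained PC3M PTB-GFP cells. Cells were seeded 4 h, then exposed 16 h to compound (23 nl of library stock) in duplicate plates.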
ALOX15B inhib = inhibitors of human 15-lipoxygenase 2 (ALOX15B); O15296; purified 15hLO-2, xylenol orange hydroperoxide absorbance; Potency, µM (doses to about 57.1 µM), actives largely listed as inhibitors; 110,000 compounds, 0.56% hits; further: nearly all actives have a fitted effect of over 60% in size
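Enzyme 50 nM, AA 45 uM, 25 mM Hepes pH 7.5 + 0.01% Triton X-100; cpd preinc 15 min RT, rxn 90 min RT; stop/detect with 200 uM XO + 300 uM Fe(II) in 50 mM H2SO4, 30 min; A573/A405.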
IMPase Li inh = IMPase inhibition in cells with lithium potentiation; Potency, µM (titrated, usually from 59.4 µM), most hits filed as inhibitors; AID 1457; 210,000 compounds, 0.35% hits; CHO-M1 cells, IP1 TR-FRET (IP-One), carbachol + lithium;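 further: IP1 builds up when IMPase is blocked and the TR-FRET signal falls; nearly all actives have a fitted effect of over 50% in size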
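CHO cells stably expressing M1 receptor (2000/well) were cultured 16–30 h, then exposed to compounds with a small lithium addition for 30 min at 37C. IP1 was measured by TR-FRET competition; AC50 from Hill fits.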
IMPase cell inh = membrane-permeable compound that blocks inositol monophosphatase; P97697; CHO-M1 cells, IP1 accumulation, HTRF TR-FRET ratio; inhibition (IP1 accumulation), % at 46.1 µM; 120,000 tested, under 10 active; active means well fitted curve in the direction sought with a large enough effect in the signal ratio, not every such curve was filed as active; inconclusive means small, poorly fitted or top-dose-only effect, or a change in a side signal; inactive means no such curve, though single readings can be large or run the other way; the % refers to the signal ratio;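 further: cells stimulated with carbachol in lithium chloride buffer; higher means more IMPase inhibition seen as more IP1 and lower FRET ratio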
Target sequence (P97697 whole entry, looked up): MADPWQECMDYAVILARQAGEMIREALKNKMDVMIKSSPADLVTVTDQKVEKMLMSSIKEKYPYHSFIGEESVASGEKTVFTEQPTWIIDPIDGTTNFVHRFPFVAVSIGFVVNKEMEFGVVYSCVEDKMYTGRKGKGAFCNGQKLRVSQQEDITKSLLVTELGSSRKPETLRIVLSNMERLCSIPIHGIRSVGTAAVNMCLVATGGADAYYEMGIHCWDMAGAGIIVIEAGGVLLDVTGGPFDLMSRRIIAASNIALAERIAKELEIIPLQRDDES
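Carbachol-driven Gq signalling in CHO-M1 cells (2000/well) generates IP1. Compounds that block IMPase raise IP1 and so reduce the FRET signal from Eu-anti-IP1 and d2-IP1 after a 10 min room-temperature lysis.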
Each line names hits and unclear results; the compound was inactive in the other large screens. Unless noted, the call rests on the fitted dose curve; in most records, active means well fitted curve in the direction sought with a large enough effect; inconclusive means small, poorly fitted or top-dose-only effect, or another doubt; inactive means no such curve, though single readings can be large; an effect the other way counts as inactive or inconclusive.

O=C(CC1COc2ccccc2O1)NCCc1ccccc1 (stereo not given)	HPGD inh 7.1µM
CCCCCCCCCCCCCCCC(=O)NCCCC(=O)O	none (no result: PNC assembly inh, ALOX15B inhib, IMPase cell inh)
Cc1ccccc1Nc1oc(-c2ccccc2)nc1-c1cccc2ccccc12	none (no result: PNC assembly inh, ALOX15B inhib, IMPase cell inh)
CCOc1cc(/C=C2\C(=O)N(c3ccc(C(N)=O)cc3)N=C2C)ccc1OC(=O)c1cccs1	HPGD inh 7.08µM, ALOX15B inhib 5.01µM
COc1ccccc1-c1nc(-c2ccc(C)nc2OC)no1	PNC assembly inh -98
C[N+](C)(C)c1nc(N)nc2c1ncn2[C@H]1O[C@@H](CO)[C@@H](O)[C@H]1O	none (no result: PNC assembly inh, IMPase cell inh)
O=C1CCC[C@@H]2CC(NCc3ccc(Cl)c(Cl)c3)C[C@@H]3CCN1[C@H]23 (stereo not given in full)	none (no result: PNC assembly inh, IMPase cell inh)
CCn1c(=NC(=O)CN2C(=O)CCC2=O)sc2c(C)cc(C)cc21	HPGD inh 14µM
CC1CCN(C(=S)c2ccc3c(c2)OCO3)CC1	HPGD inh 28µM
COc1cc(C2CC(=O)Oc3cc(C)c(Cl)cc32)cc(OC)c1OC (stereo not given)	none (no result: PNC assembly inh, IMPase cell inh)
c1ccc(Cc2nn3c(-c4ccncc4)nnc3s2)cc1	HPGD inh 28.2µM
CCOc1ccccc1-c1nn2c(Cc3ccccc3)nnc2s1	HPGD inh inconclusive
CCCCS(=O)(=O)c1sc2nc(C)cc(C)c2c1N	HPGD inh 2.82µM
c1ccc(Cc2nnc3sc(-c4cccnc4)nn23)cc1	HPGD inh 14.1µM, PNC assembly inh inconclusive
Cc1nn(Cc2ccccc2)c(C)c1NC(=O)CSc1nnc(-c2cc(Cl)ccc2O)n1C	HPGD inh 28µM
CCOCCCNC(=S)Nc1ccc(S(N)(=O)=O)cc1	HPGD inh 14µM (no result: ALOX15B inhib, IMPase cell inh)
COc1ccccc1NC1=C(N2CCCCC2)C(=O)c2ccccc2C1=O	PNC assembly inh -85 (no result: ALOX15B inhib)
COC(=O)C(NC(=O)c1ccccc1)(Nc1nc(C)cs1)C(F)(F)F (stereo not given)	none (no result: HPGD inh, IMPase Li inh)
O=c1[nH]n2c(=O)c3c([nH]c2c1N=Nc1cccc(Cl)c1)CCC3	HPGD inh 7.1µM, PNC assembly inh inconclusive (no result: ALOX15B inhib, IMPase cell inh)
COc1ccccc1NC(=O)C1=C(C)Nc2nc(-c3ccco3)nn2C1c1cccc(C)c1 (stereo not given)	none (no result: ALOX12 inhib, HPGD inh, PNC assembly inh, ALOX15B inhib, IMPase Li inh)
Cc1nc(SCC(=O)OC(C)(C)C)c2c3c(sc2n1)CCCC3	none (no result: ALOX12 inhib, HPGD inh, PNC assembly inh, ALOX15B inhib, IMPase Li inh)
COc1ccc2nc(NC(=O)c3ccc(NS(=O)(=O)c4cccs4)cc3)sc2c1	HPGD inh inconclusive, PNC assembly inh inconclusive (no result: ALOX15B inhib, IMPase cell inh)
C=CCNC(=S)NNC(=O)c1ccc(OC(C)C)cc1	PNC assembly inh -91
O=C(CCn1c(=O)c2ccccc2n(CC(=O)Nc2ccc(F)cc2)c1=O)NCCc1ccccc1	none (no result: ALOX12 inhib, HPGD inh, PNC assembly inh, ALOX15B inhib, IMPase Li inh)
Cc1ccccc1CNS(=O)(=O)c1ccc2c(c1)OCCO2	HPGD inh 25.1µM, PNC assembly inh -118.9 (no result: ALOX15B inhib)
CCc1ccc2[nH]c(=O)c(CN(Cc3ccc(F)cc3)C(c3nnnn3CCN3CCOCC3)C(C)C)cc2c1 (stereo not given)	PNC assembly inh -81
CCc1ccc2[nH]c(=O)c(C(c3nnnn3CCOC)N3CCN(c4ccc(F)cc4)CC3)cc2c1 (stereo not given)	PNC assembly inh inconclusive
Cc1cc(C)cc(C(=O)N2CC(=O)Nc3ccc(C)cc3C2c2ccccc2)c1 (stereo not given)	none (no result: ALOX12 inhib, HPGD inh, PNC assembly inh, ALOX15B inhib, IMPase Li inh)
COc1cccc([C@@H]2Oc3ccc(Br)cc3C[C@H]2OC(=O)Nc2ccc(C)c(Br)c2)c1	none (no result: ALOX12 inhib, PNC assembly inh, ALOX15B inhib, IMPase cell inh)
CSc1ccc2c(c1)N(CC[C@H]1CCCCN1C)c1ccccc1S2	none (no result: PNC assembly inh)
COC(=O)c1sc(NC(=O)CSc2nnnn2-c2cccc(OC)c2)nc1C	none (no result: ALOX15B inhib)
CNc1ccc(Br)cc(C(=O)/C=C/c2cccc(Cl)c2Cl)c1=O	none (no result: ALOX12 inhib, HPGD inh, PNC assembly inh, ALOX15B inhib, IMPase cell inh)
COc1cccc(-n2nnnc2SCC(=O)Nc2nc3c(s2)CCCC3)c1	HPGD inh 25µM, PNC assembly inh inconclusive (no result: ALOX15B inhib)
O=C(O)/C=C(/C(=O)O)[C@]12CCN3CC4=CCO[C@@H]5CC(=O)N[C@@H]1[C@H]5[C@H]4C[C@H]32	none (no result: HPGD inh, PNC assembly inh, IMPase Li inh, IMPase cell inh)
O=C(Nc1ccccc1)Nc1nnc(CSCc2ccccc2Cl)s1	PNC assembly inh -88 (no result: ALOX15B inhib)
Cc1onc(-c2c(Cl)cccc2Cl)c1C(=O)NCCc1ccc(S(N)(=O)=O)cc1	HPGD inh 31.6µM

Screening results as filed in PubChem BioAssay.
